Experimental data from PubChem BioAssay AID1159580 (chemical genetic matrix, 2015).
Several values for one entry are separate records, joined by “and”; a condition that tells them apart may be missing. Identical values can stand only once. In all, about 5,500 compounds went through this assay and about 2,000 (36%) were called active. Inconclusive results (about 18%) are left out. Rule as the data show it: active = normalized growth mostly below about 0.91 (no sharp cut-off); inconclusive = no clear call, values can overlap the other calls; inactive = mostly above about 0.92. The list shows a part of the results.

Assay: chemical genetic growth profiling, strain panel (AID 1159580);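 also: tested at 20 µM; growth read once vehicle control cultures reached saturation at 30 °C; 1 = growth at the plate median or of vehicle wells; lower values mean less growth of the strain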
Settings: S. cerevisiae deletion strains, growth OD

Measured: normalized growth

CC(C(=O)O)c1ccc(N2Cc3ccccc3C2=O)cc1 (configuration not stated)
inactive: locus YAL021C, strain ccr4, active compounds read low 0.994 | locus YAL026C, strain drs2, active compounds read low 1 | locus YAL030W, strain snc1, active compounds read low 0.994 | locus YBL061C, strain skt5, active compounds read low 0.983 | locus YBR009C, strain hhf1, active compounds read low 0.97 | locus YBR021W, strain FUR4, active compounds read low 1.01 | locus YBR023C, strain chs3, active compounds read low 0.966 | locus YBR171W, strain sec66, active compounds read low 0.971 | locus YBR229C, strain ROT2, active compounds read low 1.01 | locus YBR231C, strain swc5, active compounds read low 0.993 | locus YBR279W, strain paf1, active compounds read low 0.972 | locus YCL011C, strain gbp2, active compounds read low 0.946 | locus YCL016C, strain dcc1, active compounds read low 0.956 | locus YCL029C, strain bik1, active compounds read low 0.996 | locus YCL061C, strain MRC1, active compounds read low 0.986 | locus YCL069W, strain vba3, active compounds read low 0.994 | locus YCR088W, strain abp1, active compounds read low 0.987 | locus YDL005C, strain med2, active compounds read low 0.991 | locus YDL035C, strain GPR1, active compounds read low 1.02 | locus YDL040C, strain nat1, active compounds read low 0.989 | locus YDL074C, strain BRE1, active compounds read low 1.02 | locus YDL101C, strain DUN1, active compounds read low 1.01 | locus YDL185W, strain tfp1, active compounds read low 0.989 | locus YDL192W, strain arf1, active compounds read low 0.99 | locus YDR001C, strain nth1, active compounds read low 0.99 | locus YDR069C, strain doa4, active compounds read low 0.993 | locus YDR101C, strain arx1, active compounds read low 1 | locus YDR137W, strain rgp1, active compounds read low 0.988 | locus YDR159W, strain sac3, active compounds read low 1.05 | locus YDR162C, strain NBP2, active compounds read low 1.01 | locus YDR195W, strain ref2 1.01 | locus YDR297W, strain sur2, active compounds read low 0.99 | locus YDR318W, strain mcm21, active compounds read low 0.99 | locus YDR334W, strain swr1, active compounds read low 0.986 | locus YDR335W, strain msn5, active compounds read low 0.993 | locus YDR388W, active compounds read low 0.992 | locus YDR392W, strain spt3, active compounds read low 0.988 | locus YDR502C, strain sam2, active compounds read low 1 | locus YEL003W, strain gim4, active compounds read low 1.01 | locus YEL037C, strain rad23, active compounds read low 0.975 | locus YEL061C, strain CIN8 (second series), active compounds read low 0.99 | locus YEL061C, strain CIN8, active compounds read low 1.01 | locus YER015W, strain faa2, active compounds read low 1 | locus YER016W, strain bim1, active compounds read low 0.993 | locus YER110C, active compounds read low 0.994 | locus YER111C, strain swi4, active compounds read low 0.985 | locus YER155C, strain BEM2 (second series), active compounds read low 0.948 | locus YER155C, strain BEM2, active compounds read low 1.02 | locus YER167W, strain BCK2, active compounds read low 1.01 | locus YFR010W, strain ubp6, active compounds read low 1 | locus YGL078C, strain dbp3, active compounds read low 0.985 | locus YGL086W, strain mad1, active compounds read low 1.01 | locus YGL167C, strain pmr1, active compounds read low 0.991 | locus YGL173C, strain kem1, active compounds read low 0.997 | locus YGL227W, strain vid30, active compounds read low 0.988 | locus YGL240W, strain doc1, active compounds read low 1 | locus YGL248W, strain PDE1, active compounds read low 1.02 | locus YGL253W, strain hxk2, active compounds read low 1 | locus YGR135W, strain pre9, active compounds read low 0.971 | locus YGR252W, strain gcn5, active compounds read low 0.938 | locus YHR013C, strain ard1, active compounds read low 0.961 | locus YHR027C, strain rpn1, active compounds read low 0.986 | locus YHR030C, strain SLT2, active compounds read low 1.01 and 0.993 | locus YHR079C, strain IRE1 (second series), active compounds read low 1.01 | locus YHR079C, strain IRE1, active compounds read low 0.987 | locus YHR094C, strain hxt1, active compounds read low 0.987 | locus YHR129C, strain ARP1, active compounds read low 1.02 | locus YHR142W, strain chs7, active compounds read low 0.941 | locus YHR200W, strain rpn10, active compounds read low 1 | locus YIL066C, strain RNR3, active compounds read low 1.02 | locus YIL073C, strain SPO22, active compounds read low 1 | locus YIL125W, strain kgd1, active compounds read low 0.984 | locus YIR030C, strain dcg1, active compounds read low 0.996 | locus YJL092W, strain hpr5, active compounds read low 0.959 | locus YJL095W, strain BCK1 (second series), active compounds read low 0.994 | locus YJL095W, strain BCK1, active compounds read low 1.01 and 0.986 | locus YJL115W, strain asf1, active compounds read low 0.982 | locus YJL129C, strain trk1, active compounds read low 0.965 | locus YJL134W, strain LCB3, active compounds read low 1.01 | locus YJL154C, strain vps35, active compounds read low 0.987 | locus YJL164C, strain tpk1, active compounds read low 0.988 | locus YJL166W, strain qcr8, active compounds read low 0.987 | locus YJL168C, strain set2, active compounds read low 0.98 | locus YJL187C, strain SWE1 (second series), active compounds read low 1.01 | locus YJL187C, strain SWE1, active compounds read low 0.993 | locus YJR043C, strain POL32, active compounds read low 1.02 | locus YJR066W, strain TOR1, active compounds read low 0.914
